Only some compounds are listed: those with a hit (about 7.5% of all), similar ones and a draw of the others.
NPC1 prom act = qHTS Assay for NPC1 Promoter Activators; Huh7 NPC1 promoter luciferase reporter, 24 h; Potency, µM (top dose mostly 9.22 µM), usual class: activators; AID 485313, 2010; actives 2.4% (n = 320,000); also: nearly all actives have a fitted effect of over 60% in size
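Luminescence from an NPC1 promoter-driven luciferase reporter in stably transfected Huh7 cells was measured after 24 h compound treatment at 37 °C, followed by 10 min ambient incubation with luciferase detection reagent.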
Luc counter = Counterscreen for Luciferase (Kinase-Glo TM) Inhibition; Luciferin 4-monooxygenase (Photuris pensylvanica), Q27757; Kinase-Glo luciferase, ATP luminescence, 8 min; Potency, µM (titrated, usually from 38.3 µM), most hits filed as inhibitors; actives 0.28% (n = 200,000); AID 1379, 2008; also: nearly all actives have a fitted effect of over 60% in size
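Luminescence was the read-out, taken after 8-minute incubation at ambient temperature. Luciferase turned over luciferin with 10 uM ATP in imidazole pH 7.2 buffer containing KCl, MgCl2, Tween 20 and BSA.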
SMN2 splice enh = qHTS Assay for Enhancers of SMN2 Splice Variant Expression; AID 1458, 2008; HEK293 SMN2-luciferase splicing reporter, luminescence, 30-36 h; actives 2.8% (n = 210,000); Potency, µM (titrated, usually from 46.1 µM), usual class: activators; also: nearly all actives have a fitted effect of over 55% in size
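HEK293 cells carry an SMN2 […]–luciferase reporter in which exon 7 inclusion puts luciferase in frame. Cells were plated 10-12 h before compound addition, then incubated 30-36 h at 37C. ONE-Glo luminescence was read; sodium butyrate at 4.5 mM final served as control.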
ELG1 genotoxic = qHTS screen for small molecules that induce genotoxicity in human embryonic kidney (HEK293T) cells expressing luciferase-tagged ELG1 | HEK293T ELG1-luciferase reporter, luminescence, 16 h | Potency, µM (titrated, usually from 46 µM), actives largely listed as activators | actives 1.3% (n = 330,000) | AID 504466, 2011; also: nearly all actives have a fitted effect of over 60% in size
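HEK293T cells expressing luciferase-tagged ELG1 were treated with compound or DMSO for 16 hr at 37°C. Luciferase activity was then read after 30 min with ONE-Glo at room temperature; rising signal flags genetic stress.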
FLuc counter = qHTS profiling assay for firefly luciferase inhibitor/activator using purifed enzyme and Km concentrations of substrates (counterscreen for miR-21 project). Potency, µM (doses to about 57.5 µM), actives largely listed as inhibitors. actives 6.9% (n = 360,000). AID 588342, 2011. purified FLuc, Km substrates, luminescence inhibition; also: nearly all actives have a fitted effect of over 55% in size
Target sequence (P08659 whole entry, looked up): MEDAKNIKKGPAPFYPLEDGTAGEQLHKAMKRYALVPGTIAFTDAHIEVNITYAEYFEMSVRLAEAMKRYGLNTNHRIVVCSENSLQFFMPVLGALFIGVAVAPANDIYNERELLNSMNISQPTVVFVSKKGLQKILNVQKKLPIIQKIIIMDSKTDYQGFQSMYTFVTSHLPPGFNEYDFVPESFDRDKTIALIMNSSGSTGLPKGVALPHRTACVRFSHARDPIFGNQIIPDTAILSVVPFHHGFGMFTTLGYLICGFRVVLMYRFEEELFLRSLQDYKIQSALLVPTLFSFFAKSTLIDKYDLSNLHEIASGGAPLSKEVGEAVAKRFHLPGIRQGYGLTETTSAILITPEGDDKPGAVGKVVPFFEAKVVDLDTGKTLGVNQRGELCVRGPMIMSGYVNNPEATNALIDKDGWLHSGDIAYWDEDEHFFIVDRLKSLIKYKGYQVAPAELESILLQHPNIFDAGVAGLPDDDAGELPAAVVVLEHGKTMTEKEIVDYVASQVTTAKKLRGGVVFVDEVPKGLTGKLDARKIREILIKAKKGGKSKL
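Biochemical qHTS of compounds, final roughly 60 µM downward over six points, against 10 nM purified firefly luciferase using Km concentrations of substrates (10 uM D-luciferin, 10 uM ATP) in Tris acetate pH 7.5 buffer; luminescence output.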
Rab9 promoter act = qHTS Assay for Rab9 Promoter Activators; actives 2.8% (n = 320,000); Huh7 Rab9 promoter-luciferase reporter, luminescence, 24 h; Potency, µM (titrated, usually from 9.22 µM), actives largely listed as activators; AID 485297, 2010; also: nearly all actives have a fitted effect of over 60% in size
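Using Huh7 cells stably transfected with Rab9 promoter–luciferase, compounds were incubated 24 h at 37 °C, 5% CO2; luciferase luminescence was read 10 min after reagent addition.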
Numbers stand for hits; . = inactive; ? = inconclusive; / = no result given; ! = not confirmed by another sample; [ ] = another dose, or the depositor's remark. Calls follow the shape of the dose curve; as a rule, active = well fitted curve in the direction sought with a large enough effect; inconclusive = small, poorly fitted or top-dose-only effect, or another doubt; inactive = no such curve, though single readings can be large; an effect the other way counts as inactive or inconclusive.

SMILES | NPC1 prom act | Luc counter | SMN2 splice enh | ELG1 genotoxic | FLuc counter | Rab9 promoter act
Cc1ccc(CSc2ccc(-c3cccs3)nn2)cc1 | 4.5µM | . | 14µM | 23µM | 2.1µM | 2.8µM
CCCCN(C(=O)Cc1cccs1)c1nnc(-c2cccnc2)s1 | ? | . | 20µM | . | 19µM | .
COc1ccc2nc(N/C(N)=N/C(=S)Nc3c(C)cccc3C)nc(C)c2c1 | . | . | . | . | . | .
COc1ccc(N=Cc2nc(-c3ccco3)oc2O)cc1 | . | . | . | . | 8.5µM | .
COc1ccc(C(=O)NNC(=O)C(Cc2ccc(O)cc2)NC(=O)c2ccccc2NC(=O)c2ccc(OC)cc2)cc1 (stereo unspecified) | . | . | / | . | ? | .
CCS(=O)(=O)Nc1cc(-c2nc3cccnc3s2)ccc1C | 3.5µM | . | 11µM | 2.9µM | 9.5µM | .
CCN(CC)C(=O)C(=O)Nc1ccc(F)c(Cl)c1 | ? | . | ? | ? | ? | ?
O=C1/C(=C/c2ccc(Cl)cc2)NC(=S)N1Cc1cccnc1 | . | / | / | . | . | .
Cc1ccc(C(=O)N2CC(C)OC(C)C2)cc1[N+](=O)[O-] (stereo unspecified) | . | . | / | . | . | .
CCC(=O)Nc1ccc(C(=O)Nc2cccc(C)n2)cc1 | 3.55µM | . | / | ? | 16.9µM | 2.51µM
Cc1ccc(-c2cn3c(=O)cc(C)[nH]c3n2)cc1 | 1.58µM | . | 10µM | ? | 0.849µM | 0.794µM
CCOc1cc(C(c2c(C)[nH]n(-c3ccccc3)c2=O)c2c(C)[nH]n(-c3ccccc3)c2=O)ccc1O | / | / | . | / | 12µM | /
CCCCc1nc2sc3c(=O)n(N)cnc3c2c2c1CCC2 | . | . | . | . | . | .
COc1cc(CC(=O)OCC(=O)NCc2ccco2)cc(OC)c1OC | / | / | / | . | / | /
O=C(NC(=S)NCC1CCCO1)c1ccc(Cl)cc1Cl (stereo unspecified) | . | . | . | . | . | .
O=C(Nc1ccc(Br)cc1)C1Cc2ccccc2O/C1=N\O (stereo unspecified) | 3.16µM | / | / | 18.3µM | ? | 2.82µM
COc1ccc(C(O)P(=O)(OCCC(C)C)c2ccc(N(C)C)cc2)cc1 (stereo unspecified) | . | / | / | . | . | .
Clc1ccccc1CN1CCc2nc(N3CCN(c4ncccn4)CC3)ncc2C1 | / | / | / | / | . | /
Cc1ccccc1Nc1cc(C(=O)NCc2ccco2)c2ccccc2n1 | . | . | . | . | 15µM | .
O=C(O)c1ccc(NC(=S)NC(=O)c2ccc(-c3ccc(Br)cc3)o2)cc1 | . | / | / | . | . | .
Nc1c(C(=O)N2CCCC2)sc2nc(-c3ccccc3)ccc12 | 2µM | / | / | ? | 4.8µM | 1.6µM
O=C1OCCC1Sc1nnc(-c2ccc(O)cc2)o1 (stereo unspecified) | . | . | . | . | ? | .
Cc1c(Cl)cccc1NC(=O)CSc1nc2ncccc2o1 | / | / | / | / | . | /
Clc1ccc(-c2ccccc2)nn1 | . | / | / | . | . | .
CCOC(=O)CC(=O)CSc1ncnc2c1cnn2-c1ccccc1 | ? | . | . | ? | 23.9µM | ?
SMILES | NPC1 prom act | Luc counter | SMN2 splice enh | ELG1 genotoxic | FLuc counter | Rab9 promoter act
Nc1ccc(-n2ccnc2)cc1 | . | . | . | . | . | .
COc1ccc(C(C)=O)cc1COc1ccc(Cl)cc1Cl | . | / | / | . | 15µM | .
CCOC(=O)/C=C/COc1ccccc1[N+](=O)[O-] | . | . | . | . | 15µM | ?
O=C(O)COc1ccc2c(-c3ccccc3)cc(=O)oc2c1 | . | . | ? | . | 19µM | .
CCn1c(C)c(C)c2cc(C(=O)NC3CCCCCC3)ccc21 | . | / | / | . | 12µM | ?
CC1(C)NC(=O)N(CC(=O)N2CCN(S(=O)(=O)c3ccccc3C(F)(F)F)CC2)C1=O | . | / | / | . | . | .
CCOC(=O)N1CCN(C(=O)CN2C(=O)c3ccccc3S2(=O)=O)CC1 | . | / | / | ? | . | .
COc1ccc(-c2noc(N3CCC(C(=O)N(C)c4cc(Cl)ccc4OC)CC3)n2)cc1 | / | / | / | / | . | /
CCOC(=O)Cc1c(C)nc2c(-c3cccc(Br)c3)cnn2c1C | . | . | . | . | . | .
CCc1oc2ccccc2c1C(=O)c1cc(Br)c(O)c(Br)c1 | . | . | . | . | 15µM! | .
[O-]/[N+](=C\c1ccc(OC(F)F)cc1)c1ccccc1 | ? | . | . | . | 15.1µM | ?
COc1cccc(CNc2ccc(Br)cn2)c1O | 1µM | . | 14.1µM | ? | 1.51µM | 2.82µM
O=C(Nc1cccn2ncnc12)c1ccc(Cl)cc1 | . | / | / | . | . | .
Cc1ccc(-n2ncc3c(NC4CCCCCC4)ncnc32)cc1 | / | / | / | / | 0.95µM | /
C=CCn1c(-c2cc(-c3ccc(C)cc3)nc3ccccc23)n[nH]c1=S | . | . | . | . | 11µM | .
Cc1cc(C)cc(NC(=O)CN2C(=O)NC(C)(c3ccccc3)C2=O)c1 (stereo unspecified) | . | . | . | . | . | .
Cc1cc(C(=O)Nc2ccc(Cl)c(S(=O)(=O)N3CCOCC3)c2)c2ccccc2n1 | . | / | / | . | . | .
FC(F)(F)c1cccc(-c2ccc(-c3csnn3)o2)c1 | . | . | . | . | 17µM | ?
CCN(CC)c1ccc2cc(-c3nc4ccccc4[nH]3)c(=O)oc2c1 | 0.282µM | ? | . | 0.146µM | 0.0757µM | 0.1µM
COc1ccc(C(=O)CN2CCN(S(=O)(=O)c3ccc(C(C)C)cc3)CC2)cc1 | / | / | / | / | . | /
COC1=C(Nc2ccc(C)cc2)C(=O)c2ccccc2C1=O | ? | . | ? | . | 17µM | ?
CCC(C)Nc1nc(-c2c[nH]c3ccccc23)cs1 (stereo unspecified) | . | / | / | . | 13µM | .
Cc1c(C(=O)Nc2ccc3c(c2)OCCO3)sc2ncnc(N3CCCCC3C)c12 (stereo unspecified) | . | / | / | . | 11µM | .
O=C(NCC1CCCO1)c1ccc2c(c1)OCO2 (stereo unspecified) | . | . | . | . | . | .
Fc1ccccc1N1CCN(c2cnc3ccccc3n2)CC1 | / | . | 2.82µM | / | 2.13µM | /
CCc1ccc2occ(CC(=O)NCc3ccccc3)c2c1 | / | / | . | / | ? | /
NC(=O)Cn1nnc(-c2ccc(NC(=O)c3ccc(F)cc3)cc2)n1 | ? | . | 14µM | ? | ? | ?
O=C(Nc1nc2ccccc2s1)C1CCCO1 (stereo unspecified) | 1.12µM | . | 12.6µM | 5.8µM | 15.1µM | ?
COc1ccc(NC(=O)c2c(NC(=O)CCC(=O)O)sc3c2CCCCC3)cc1 | . | . | / | . | . | .

Screening results deposited in PubChem BioAssay by National Center for Advancing Translational Sciences (NCATS).
